Laboratory results: PubChem BioAssay AID1159580 (chemical genetic matrix, 2015)
In all, about 5,500 compounds went through this assay and about 2,000 (36%) were called active. Not shown: some 18% with an inconclusive outcome. No stated cut-off is given here; in the data, active means normalized growth mostly below about 0.91 (no sharp cut-off); inconclusive means no clear call, values can overlap the other calls; inactive means mostly above about 0.92. This is one part of the list.

Assay: chemical genetic growth profiling, strain panel (AID 1159580);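 further: tested at 20 µM; growth read once vehicle control cultures reached saturation at 30 °C; 1 = growth at the plate median or of vehicle wells; lower values mean less growth of the strain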
Settings: growth OD

Measured: normalized growth

ClC1C(Cl)C(Cl)C(Cl)C(Cl)C1Cl (stereo unspecified)
inactive: S. cerevisiae deletion strains, locus YJR075W, strain HOC1, active compounds read low 0.926 | S. cerevisiae deletion strains, locus YKL009W, strain mrt4, active compounds read low 0.964 | S. cerevisiae deletion strains, locus YKL190W, strain CNB1, active compounds read low 0.954 | S. cerevisiae deletion strains, locus YKR026C, strain gcn3, active compounds read low 0.964 | S. cerevisiae deletion strains, locus YKR091W, strain srl3, active compounds read low 0.963 | S. cerevisiae deletion strains, locus YLL001W, strain dnm1, active compounds read low 0.938 | S. cerevisiae deletion strains, locus YLL026W, active compounds read low 0.956 | S. cerevisiae deletion strains, locus YLL041C, strain sdh2, active compounds read low 0.979 | S. cerevisiae deletion strains, locus YLR058C, strain SHM2, active compounds read low 0.942 | S. cerevisiae deletion strains, locus YLR102C, strain apc9, active compounds read low 0.935 | S. cerevisiae deletion strains, locus YLR113W, strain HOG1, active compounds read low 0.862 | S. cerevisiae deletion strains, locus YLR258W, strain gsy2, active compounds read low 0.969 | S. cerevisiae deletion strains, locus YLR268W, strain sec22, active compounds read low 0.949 | S. cerevisiae deletion strains, locus YLR330W, strain CHS5, active compounds read low 0.948 | S. cerevisiae deletion strains, locus YLR342W, strain FKS1 (second series), active compounds read low 0.947 | S. cerevisiae deletion strains, locus YLR357W, strain rsc2, active compounds read low 0.996 | S. cerevisiae deletion strains, locus YLR370C, strain arc18, active compounds read low 0.975 | S. cerevisiae deletion strains, locus YLR371W, strain rom2, active compounds read low 0.944 | S. cerevisiae deletion strains, locus YLR384C, strain iki3, active compounds read low 0.991 | S. cerevisiae deletion strains, locus YLR418C, strain cdc73, active compounds read low 0.843 | S. cerevisiae deletion strains, locus YML016C, strain PPZ1, active compounds read low 0.945 | S. cerevisiae deletion strains, locus YML032C, strain rad52, active compounds read low 0.927 | S. cerevisiae deletion strains, locus YML120C, strain ndi1, active compounds read low 0.978 | S. cerevisiae deletion strains, locus YMR078C, strain ctf18, active compounds read low 0.918 | S. cerevisiae deletion strains, locus YMR125W, strain sto1, active compounds read low 1.03 | S. cerevisiae deletion strains, locus YMR129W, active compounds read low 0.988 | S. cerevisiae deletion strains, locus YMR223W, strain ubp8, active compounds read low 0.956 | S. cerevisiae deletion strains, locus YMR231W, strain pep5, active compounds read low 1.01 | S. cerevisiae deletion strains, locus YMR263W, strain SAP30, active compounds read low 0.955 | S. cerevisiae deletion strains, locus YMR307W, strain GAS1, active compounds read low 1.07 | S. cerevisiae deletion strains, locus YNL067W, strain RPL9B, active compounds read low 0.968 | S. cerevisiae deletion strains, locus YNL128W, strain TEP1, active compounds read low 0.958 | S. cerevisiae deletion strains, locus YNL153C, strain GIM3, active compounds read low 0.969 | S. cerevisiae deletion strains, locus YNL183C, strain NPR1, active compounds read low 0.905 | S. cerevisiae deletion strains, locus YNL209W, strain ssb2, active compounds read low 0.992 | S. cerevisiae deletion strains, locus YNL233W, strain BNI4, active compounds read low 0.975 | S. cerevisiae deletion strains, locus YNL248C, strain rpa49, active compounds read low 0.995 | S. cerevisiae deletion strains, locus YNL250W, strain rad50, active compounds read low 0.909 | S. cerevisiae deletion strains, locus YNL271C, strain bni1, active compounds read low 0.948 | S. cerevisiae deletion strains, locus YNL298W, strain CLA4, active compounds read low 0.946 | S. cerevisiae deletion strains, locus YNL322C, strain KRE1 (second series), active compounds read low 0.969 | S. cerevisiae deletion strains, locus YNL322C, strain KRE1, active compounds read low 0.941 | S. cerevisiae deletion strains, locus YNR049C, strain mso1, active compounds read low 0.975 | S. cerevisiae deletion strains, locus YNR052C, strain pop2, active compounds read low 0.963 | S. cerevisiae deletion strains, locus YOL006C, strain TOP1, active compounds read low 0.843 | S. cerevisiae deletion strains, locus YOL012C, strain htz1 0.8 | S. cerevisiae deletion strains, locus YOR001W, strain rrp6, active compounds read low 0.963 | S. cerevisiae deletion strains, locus YOR061W, strain CKA2, active compounds read low 0.948 | S. cerevisiae deletion strains, locus YOR069W, strain VPS5, active compounds read low 0.963 | S. cerevisiae deletion strains, locus YOR070C, strain gyp1, active compounds read low 0.965 | S. cerevisiae deletion strains, locus YOR080W, strain dia2, active compounds read low 1.02 | S. cerevisiae deletion strains, locus YOR083W, strain WHI5, active compounds read low 0.914 | S. cerevisiae deletion strains, locus YOR106W, strain vam3, active compounds read low 0.942 | S. cerevisiae deletion strains, locus YOR136W, strain idh2, active compounds read low 0.962 | S. cerevisiae deletion strains, locus YOR144C, strain elg1, active compounds read low 0.94 | S. cerevisiae deletion strains, locus YOR184W, strain ser1, active compounds read low 0.977 | S. cerevisiae deletion strains, locus YOR231W, strain MKK1, active compounds read low 0.971 | S. cerevisiae deletion strains, locus YOR265W, strain rbl2, active compounds read low 0.981 | S. cerevisiae deletion strains, locus YOR290C, strain snf2, active compounds read low 0.921 | S. cerevisiae deletion strains, locus YOR316C, strain cot1, active compounds read low 0.924 | S. cerevisiae deletion strains, locus YPL055C, strain LGE1, active compounds read low 0.965 | S. cerevisiae deletion strains, locus YPL106C, strain sse1, active compounds read low 1.01 | S. cerevisiae deletion strains, locus YPL240C, strain hsp82, active compounds read low 0.978 | S. cerevisiae deletion strains, locus YPL241C, strain CIN2, active compounds read low 0.961 | S. cerevisiae deletion strains, locus YPR163C, strain tif3, active compounds read low 0.938 | S. cerevisiae deletion strains, strain wtn01, active compounds read low 0.932 | S. cerevisiae strains, strain wild type, active compounds read low 0.952
active: S. cerevisiae deletion strains, locus YKL068W, active compounds read low 0.902 | S. cerevisiae deletion strains, locus YKL085W, strain MDH1 (second series), active compounds read low 0.909 | S. cerevisiae deletion strains, locus YKL085W, strain MDH1, active compounds read low 0.909 | S. cerevisiae deletion strains, locus YKL160W, strain elf1, active compounds read low 0.873 | S. cerevisiae deletion strains, locus YKR001C, strain vps1, active compounds read low 0.879 | S. cerevisiae deletion strains, locus YLR027C, strain aat2, active compounds read low 0.916 | S. cerevisiae deletion strains, locus YLR039C, strain RIC1, active compounds read low 0.506 | S. cerevisiae deletion strains, locus YLR221C, strain rsa3, active compounds read low 0.872 | S. cerevisiae deletion strains, locus YLR262C, strain YPT6 (second series), active compounds read low 0.659 | S. cerevisiae deletion strains, locus YLR262C, strain YPT6, active compounds read low 0.57 | S. cerevisiae deletion strains, locus YLR320W, strain mms22, active compounds read low 0.622 | S. cerevisiae deletion strains, locus YLR342W, strain FKS1, active compounds read low 0.89 | S. cerevisiae deletion strains, locus YML124C, strain tub3, active compounds read low 0.929 | S. cerevisiae deletion strains, locus YMR058W, strain fet3, active compounds read low 0.846 | S. cerevisiae deletion strains, locus YMR205C, strain PFK2, active compounds read low 0.665 | S. cerevisiae deletion strains, locus YNL071W, strain lat1, active compounds read low 0.638 | S. cerevisiae deletion strains, locus YOL147C, strain pex11, active compounds read low 0.929 | S. cerevisiae deletion strains, locus YOR270C, strain vph1, active compounds read low 0.67 | S. cerevisiae deletion strains, locus YPL051W, strain arl3, active compounds read low 0.872 | S. cerevisiae deletion strains, locus YPL078C, strain atp4, active compounds read low 0.865 | S. cerevisiae deletion strains, locus YPL256C, strain CLN2, active compounds read low 0.821 | S. cerevisiae deletion strains, locus YPR119W, strain clb2, active compounds read low 0.923 | S. cerevisiae deletion strains, locus YPR141C, strain kar3, active compounds read low 0.89 | S. cerevisiae deletion strains, locus YPR167C, strain met16, active compounds read low 0.91
